Results filed as inconclusive are left out. The source made the active and inactive calls.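 Rule for the calls, unless noted: active = RAM network inhibition above 8.4% in each of two replicates, 3 SD over the compound average; inconclusive = above 8.4% inhibition in only one replicate; inactive = 8.4% inhibition or less in each replicate.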
How the values were obtained:
[1] = reducers of endogenous Her2 protein level, primary screen, SKBR3 breast tumor cells, AlphaScreen, ATP viability (AID 461;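 active = Her2 level under about 52% in both replicate screens, with viability over 70% of control, limit read from the data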;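 for Her2 level: lower value means less Her2 protein in the cells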;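 for viability: percent of carrier control wells set as 100% viability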); conditions: 18-24 h, measured here: SKBR3 viability, ATP luminescence, at 10 µM
[2] = biological target: Receptor tyrosine-protein kinase erbB-2 (Homo sapiens) (UniProt P04626); assay: as above; conditions: 18-24 h, at 10 µM, stronger effect = lower value
[3] = SK-BR-3 cell growth inhibitors, pilot screen, 24 h, human (AID 572;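 active = viability at or below 10% of carrier control in both of two separate runs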;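 note: compound exposure lasted between 18 and 24 h rather than exactly 24 h; 100% = carrier-treated control wells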); conditions: SK-BR-3 viability, CellTiter-Glo luminescence, at 10 µM, stronger effect = lower value
[4] = HUVEC growth inhibition – cell-based, human, primary screen (AID 575;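 active = viability at or below 30% in both replicate assays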;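 note: 100% = median of untreated cell wells with 0.1% DMSO on each plate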); conditions: HUVEC proliferation, CellTiter-Glo luminescence, 72 h; at 10 µM; stronger effect = lower value
[5] = growth inhibitors of H69AR lung tumor, primary screen, human, duplicate replicates (AID 580;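 active = viability at or under a set limit in both replicates, limit being median viability minus 3 SD, cut at about 48% in these data, passing the limit was not always enough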;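 note: 100% = mean luminescence of untreated wells and 0% = no signal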); conditions: H69AR lung tumor cells viability, ATP luminescence, 72 h; at 10 µM; stronger effect = lower value
[6] = reversal of MRP1-mediated doxorubicin resistance, pilot screen, H69AR cells, doxorubicin co-treatment (AID 601;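 active = viability loss from added drug above about 55%, and viability with drug at most 40%, in both replicates, limit read from the data, passing the limit was not always enough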); conditions: CellTiter-Glo, 72 h, at 10 µM; for differential viability (reversal): stronger effect = higher value
[7] = 384-well plate pilot, post-Golgi transport modulator project, inhibition of yeast transport mutant growth (AID 636; in the data active = inhibition above about 31%); conditions: absorbance 615 nm, about 18 h, stronger effect = higher value
[8] = growth suppression of yeast trafficking mutant, preliminary HTS, modulators of trafficking downstream of Golgi apparatus project, 1536-format plate, OD 615 nm (AID 637; in the data active = inhibition above about 30%); conditions: yeast transport mutant growth, absorbance 615 nm, 18 h; stronger effect = higher value
[9] = OD615 S. cerevisiae growth inhibition, permissive medium, pilot counter-assay, permissive growth control for S. cerevisiae lifespan shortening project (AID 705;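 active = growth inhibition above 25% in both replicates, a cutoff set 3 SD above the mean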); conditions: OD615, 24 h, at 10 µM, stronger effect = higher value
[10] = Restrictive medium S. cerevisiae growth inhibition, OD615, pilot screen of yeast lifespan reduction project, restrictive growth control (AID 706;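 active = growth inhibition above a set limit, 3 SD over mean compound inhibition, in both replicates, cut at about 43% in these data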;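 note: modified DeaD lifespan yeast strain shifted to restrictive glucose medium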); conditions: OD615, 48 h, at 10 µM, stronger effect = higher value
[11] = viability gain of MRP-1-high H69AR cells under doxorubicin, pilot screen, MRP-1 activator project, CellTiter-Glo, duplicate (AID 807;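 active = viability increase at or above a cutoff of the median across tested compounds plus 3 SD, cut at about 8.5% in these data, passing the limit was not always enough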;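 note: compound pretreatment 18-22 h then 72 h combined with doxorubicin; 0% = doxorubicin alone and 100% = vehicle without doxorubicin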); conditions: H69AR viability with doxorubicin, CellTiter-Glo luminescence; at 10 µM; stronger effect = higher value
[12] = growth suppression of PTEN-deleted HCT116, pilot screen, cell-based, HCT116 clonal line, CellTiter-Glo (AID 824;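 active = viability at or below 27.92% in each of two runs, the all-compound median minus 4 SD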;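 note: 0% = 20 µM Hyamine control and 100% = vehicle cell control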); conditions: 60 h, at 10 µM, stronger effect = lower value
[13] = inhibitors of the yeast RAM network, pilot screen, dse1pr::URA3 reporter, 5-FOA selection (AID 869;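 active = inhibition over a set limit, the all-compound mean plus 3 SD, in both replicate runs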;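 note: 0% = DMSO wells with no growth and 100% = 10 µM 1-NA-PP1 with full growth; RAM network block rescues cells from 5-FOA so hits raise OD615 growth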); conditions: S. cerevisiae dse1pr::URA3 5-FOA growth, OD615, 2 d; at 10 µM; stronger effect = higher value; strain carries analog-sensitive mutant Cbk1 kinase
[14] = RAM signaling pathway blockade in yeast – S. cerevisiae, Pdr1DBD-CYC8 efflux-inhibited sensitized strain, primary screen (AID 1298);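 note: 0% = DMSO untreated cells without growth and 100% = 10 µM 1-NA-PP1 full growth; higher means more yeast growth rescued from 5-FOA killing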; conditions: S. cerevisiae cbk1-as DSE1-URA3 strain, 5-FOA growth OD615, 2 d; at 50 µM; stronger effect = higher value
[15] = growth suppression of beta-catenin knockout HCT116, pilot screen, human colon tumor cells (AID 823;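 active = cell viability at or below a set limit in both duplicate runs, the limit being the all-compound median minus 4 SD, cut at about 23% in these data, passing the limit was not always enough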;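 note: 0% = wells killed by 20 µM Hyamine and 100% = untreated DMSO cell wells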); conditions: CellTiter-Glo, 60 h, at 10 µM, stronger effect = lower value
[16] = H69AR cells + 2 uM doxorubicin, measured here: viability with 2 uM doxorubicin, stronger effect = lower value
[17] = H69AR cells, compound alone cytotoxicity

Chain of Receptor tyrosine-protein kinase erbB-2 (Homo sapiens) (P04626 whole entry, looked up): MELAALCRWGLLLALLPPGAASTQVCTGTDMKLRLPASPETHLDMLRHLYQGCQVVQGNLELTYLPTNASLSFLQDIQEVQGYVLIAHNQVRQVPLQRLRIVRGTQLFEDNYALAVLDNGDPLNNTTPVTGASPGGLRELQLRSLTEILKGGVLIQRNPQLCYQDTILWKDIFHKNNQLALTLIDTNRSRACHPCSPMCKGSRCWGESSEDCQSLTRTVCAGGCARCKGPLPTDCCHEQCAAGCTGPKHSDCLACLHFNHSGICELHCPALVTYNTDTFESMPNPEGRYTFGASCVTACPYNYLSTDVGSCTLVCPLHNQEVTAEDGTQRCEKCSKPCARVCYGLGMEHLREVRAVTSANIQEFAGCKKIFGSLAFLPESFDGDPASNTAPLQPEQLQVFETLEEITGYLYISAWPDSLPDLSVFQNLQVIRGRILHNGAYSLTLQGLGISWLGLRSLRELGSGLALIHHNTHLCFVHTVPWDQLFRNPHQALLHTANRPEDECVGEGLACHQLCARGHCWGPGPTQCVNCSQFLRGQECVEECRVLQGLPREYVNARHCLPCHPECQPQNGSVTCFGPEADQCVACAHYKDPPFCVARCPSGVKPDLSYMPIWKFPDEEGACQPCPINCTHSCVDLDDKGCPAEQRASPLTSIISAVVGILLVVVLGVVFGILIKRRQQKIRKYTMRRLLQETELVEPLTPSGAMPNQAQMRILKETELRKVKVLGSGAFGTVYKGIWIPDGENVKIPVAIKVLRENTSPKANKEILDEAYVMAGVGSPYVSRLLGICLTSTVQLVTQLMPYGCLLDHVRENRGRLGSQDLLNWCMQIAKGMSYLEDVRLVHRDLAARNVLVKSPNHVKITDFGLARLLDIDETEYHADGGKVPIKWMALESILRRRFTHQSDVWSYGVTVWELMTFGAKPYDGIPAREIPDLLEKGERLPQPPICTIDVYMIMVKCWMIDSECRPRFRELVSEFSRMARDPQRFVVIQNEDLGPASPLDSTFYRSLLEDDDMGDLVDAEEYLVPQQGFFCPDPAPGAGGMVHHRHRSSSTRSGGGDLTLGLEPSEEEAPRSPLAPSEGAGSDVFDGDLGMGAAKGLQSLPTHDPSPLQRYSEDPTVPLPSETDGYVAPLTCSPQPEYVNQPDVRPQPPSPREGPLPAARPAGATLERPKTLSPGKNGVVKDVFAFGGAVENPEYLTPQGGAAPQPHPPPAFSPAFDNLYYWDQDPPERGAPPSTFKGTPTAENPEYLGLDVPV

| Compound | viability [1] [%] | Her2 level [2] | viability [3] | viability [4] | viability [5] | differential viability (reversal) ([6]; H69AR cells + 2 uM doxorubicin) | viability [6, 16] [%] | viability [6, 17] [%] | inhibition [7] | inhibition [8] | growth inhibition [9] | growth inhibition [10] | viability increase [11] | viability [12] | inhibition [13] | RAM network inhibition [14] | viability [15] |
| --- | --- | --- | --- | --- | --- | --- | --- | --- | --- | --- | --- | --- | --- | --- | --- | --- | --- |
| Cc1ccc(-n2c3c(cc(C(=O)O)c2=O)C(=O)CC(C)(C)C3)cc1 | 98 | 82.5% (inactive) | 98% (inactive) | 111% (inactive) | 87.8% (inactive) | -3.07% (inactive) | 90.9 | 87.8 | -1.84% (inactive) | 0% (inactive) | -16.4% (inactive) | -5.83% (inactive) | -3.48% (inactive) | 100% (inactive) | 0.675% (inactive) | 4.71% (inactive) | – |
| CCOC(=O)c1cc2c(=O)n3ccccc3nc2n(CC(C)C)c1=NC(=O)c1ccco1 | 84.5 | 83% (inactive) | 84.5% (inactive) | 70.4% (inactive) | 7.19% (active) | 4.44% (inactive) | 2.75 | 7.19 | -2.47% (inactive) | -3.33% (inactive) | 1.45% (inactive) | 4.24% (inactive) | -7.74% (inactive) | 37.7% (inactive) | 0.955% (inactive) | 5.64% (inactive) | – |
| Cc1noc(C)c1CSc1ccccc1C(=O)N1CCN(c2ccccc2)CC1 | 87 | 86% (inactive) | 87% (inactive) | 97.8% (inactive) | 82% (inactive) | -6.2% (inactive) | 88.2 | 82 | -4.46% (inactive) | 5.57% (inactive) | -11.9% (inactive) | -20% (inactive) | -2.25% (inactive) | 72.3% (inactive) | 3.5% (inactive) | 4.4% (inactive) | – |
| CCCCOC(=O)c1[nH]c2c(c1C)C(=O)CC(c1cc(OC)c(OC)c(OC)c1)C2 (stereo not given) | 89 | 74.5% (inactive) | 89% (inactive) | 77.4% (inactive) | 72.4% (inactive) | 0.9% (inactive) | 71.5 | 72.4 | 0.38% (inactive) | -3.33% (inactive) | -13% (inactive) | -18.8% (inactive) | 1.17% (inactive) | 56.6% (inactive) | 1.75% (inactive) | 3.15% (inactive) | – |
| CN1C(=O)C(O)(CC(=O)c2ccccc2O)c2cc(Br)ccc21 (stereo not given) | 103 | 85.5% (inactive) | 103% (inactive) | 45.5% (inactive) | 27% (active) | -24.3% (inactive) | 51.3 | 27 | -4.53% (inactive) | 4% (inactive) | -2.37% (inactive) | 18% (inactive) | -6.06% (inactive) | – | -0.67% (inactive) | -2.32% (inactive) | – |
| O=c1[nH]c2ccc(Br)cc2c(-c2ccccc2)c1N1CCOCC1 | 91 | 111% (inactive) | 91% (inactive) | 60.1% (inactive) | 75.7% (inactive) | – | – | – | 0% (inactive) | 2% (inactive) | -12.5% (inactive) | -15.8% (inactive) | -3.63% (inactive) | 75.2% (inactive) | 1.29% (inactive) | 0% (inactive) | 92.7% (inactive) |
| COc1ccc(N(C)C(=O)CCS(=O)(=O)c2cccc3nonc23)cc1 | 96.5 | 85% (inactive) | 96.5% (inactive) | 94.9% (inactive) | 104% (inactive) | 14.5% (inactive) | 89.6 | 104 | -9.86% (inactive) | -0.95% (inactive) | -9.93% (inactive) | -8.78% (inactive) | -3.05% (inactive) | 89.6% (inactive) | 1.3% (inactive) | 4.67% (inactive) | – |
| O=C(NC1(C(=O)NC2CCCCC2)CCCCC1)c1ccc2c(c1)OCO2 | 96.5 | 92.5% (inactive) | 96.5% (inactive) | 105% (inactive) | 104% (inactive) | 4.42% (inactive) | 99.2 | 104 | -4.66% (inactive) | -1.27% (inactive) | -0.75% (inactive) | 10.5% (inactive) | 0.41% (inactive) | 87% (inactive) | 1% (inactive) | 5.37% (inactive) | – |
| COCCn1c(SCC(=O)N2CCc3ccccc32)nc2c(c1=O)SC(C)C2 (stereo not given) | 77 | 104% (inactive) | 77% (inactive) | 67.8% (inactive) | 78.8% (inactive) | – | – | – | -3.87% (inactive) | -2% (inactive) | 6.33% (inactive) | 13.2% (inactive) | -2.72% (inactive) | 94.3% (inactive) | 0.465% (inactive) | 6.03% (inactive) | 94.1% (inactive) |
| Cc1c(C(=O)Nc2nnc(C(F)(F)F)s2)oc2ccccc12 | 91.5 | 81.5% (inactive) | 91.5% (inactive) | 51% (inactive) | 84.8% (inactive) | -8.24% (inactive) | 93.1 | 84.8 | -6% (inactive) | -3.33% (inactive) | -4.23% (inactive) | 13.6% (inactive) | – | 65.5% (inactive) | 2.56% (inactive) | 4.2% (inactive) | – |
| Cc1cccc(Cc2c(C)nc3nc(SCC(=O)NCc4ccco4)nn3c2C)c1 | 106 | 85.5% (inactive) | 106% (inactive) | 61.8% (inactive) | 49.6% (active) | -27.8% (inactive) | 77.4 | 49.6 | -4.59% (inactive) | -0.33% (inactive) | 2.65% (inactive) | 21.9% (inactive) | -3.35% (inactive) | 81.9% (inactive) | 1.14% (inactive) | 4.46% (inactive) | – |
